High-throughput results from PubChem BioAssay.
Only a selection was taken, and hits are over-represented in it overall.
CBX7 AlphaScr: blocks human CBX7 binding to H3K27me3 peptide; 66,000 tested, 1.1% active; normalised signal (fraction of DMSO) (concentration not given with the values); O95931; AlphaScreen His6-CBX7 / biotin-H3K27me3 peptide binding; hits give low values; AID 1224903; in the data active = normalised signal below about 0.5
Target sequence (O95931 whole entry, looked up): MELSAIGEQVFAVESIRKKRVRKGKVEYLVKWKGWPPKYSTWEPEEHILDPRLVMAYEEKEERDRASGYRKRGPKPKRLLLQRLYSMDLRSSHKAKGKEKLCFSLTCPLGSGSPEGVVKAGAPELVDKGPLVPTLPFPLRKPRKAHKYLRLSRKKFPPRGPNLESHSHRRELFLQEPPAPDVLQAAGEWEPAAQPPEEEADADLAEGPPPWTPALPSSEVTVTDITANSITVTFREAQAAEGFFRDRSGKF
Numbers without * were called inactive.

SMILES	CBX7 AlphaScr
Cc1ccc(NC(=O)CN2C(=O)C(C)N=C(c3ccccc3F)c3cc(Cl)ccc32)cc1F (stereo not drawn)	0.84
COc1ccc(CCNCc2cc(OC)c3c(c2)OCO3)cc1	0.97
Cc1ccc(-n2nnnc2C2(NCCc3c(C)[nH]c4c(Cl)c(Cl)ccc34)CCCCC2)cc1	0.73
COc1ccc(CCNCc2ccccn2)cc1OC	0.27*
O=c1c2ccccc2nc(/C=C\c2ccc(F)cc2)n1-c1ccc(Cl)cc1	0.91
COc1ccc(-n2c(/C=C/c3ccc(F)cc3)nc3ccccc3c2=O)cc1Cl	0.99
CCCCc1ncc(CNCCc2c(C)[nH]c3ccc(OC)cc23)[nH]1	0.99
COc1ccc(CCNCc2cccnc2)cc1OC	0.91
CN(C)c1ccc(C2SCC(=O)Nc3c2c(-c2ccccc2)nn3-c2ccccc2)cc1 (stereo not drawn)	0.42*
CCOc1ccccc1CN(CCc1ccc2c(c1)OCO2)Cc1ccccc1OC	0.95
Cc1cccnc1NC(=O)c1c(O)c2ccccc2n(Cc2ccccc2)c1=O	0.97
COc1ccc2[nH]c(C)c(CCNCc3cccc(C(F)(F)F)c3)c2c1	0.2*
O=C(CN1C(=O)CN=C(c2ccccc2)c2cc(Cl)ccc21)NCc1cccc(Cl)c1	0.96
COc1ccc2[nH]c(C)c(CCNCc3cccc(OC)c3OC)c2c1	0.61
O=C1CSC(c2ccc(Cl)cc2)c2c(-c3ccccc3)nn(-c3ccccc3)c2N1 (stereo not drawn)	0.92
C=CCOc1ccc(C2SCC(=O)Nc3c2c(=O)[nH]n3C(C)C)cc1 (stereo not drawn)	0.98
CCOc1ccccc1CN(CCc1ccc2c(c1)OCO2)Cc1ccc(F)c(F)c1	0.47*
Cc1ccc(NC(=O)CN2CC(c3ccccc3)CC2=O)cc1F (stereo not drawn)	0.92
Cc1ccc(-n2c(/C=C/c3ccc(OC(F)F)cc3)nc3ccccc3c2=O)cc1	0.95
O=C1CN=C(c2ccccc2)c2cc(Cl)ccc2N1Cc1ccc(F)cc1Cl	1
